These results are taken from PubChem BioAssay (Tox21).

Values joined by “and” are separate entries in the source; they are usually repeats but may differ in a detail not shown here. Equal values may be shown once. Inconclusive results are not listed. Where a call stands in place of a potency, no number is given. The source holds several records for some structures; these can differ, active in one and inactive in another. Active and inactive are the calls of the source. Calls follow the shape of the dose curve; as a rule, active = well fitted inhibition curve with a large enough effect in the signal ratio in the repeat runs, with a control signal flat; inconclusive = weak or mixed curves, or effect the other way; inactive = flat fitted curve, though single readings scatter; the % refers to the signal ratio.
Potency is read from the fitted curve at half-maximal effect.

Chain of D(2) dopamine receptor (Homo sapiens) (P14416 whole entry, looked up): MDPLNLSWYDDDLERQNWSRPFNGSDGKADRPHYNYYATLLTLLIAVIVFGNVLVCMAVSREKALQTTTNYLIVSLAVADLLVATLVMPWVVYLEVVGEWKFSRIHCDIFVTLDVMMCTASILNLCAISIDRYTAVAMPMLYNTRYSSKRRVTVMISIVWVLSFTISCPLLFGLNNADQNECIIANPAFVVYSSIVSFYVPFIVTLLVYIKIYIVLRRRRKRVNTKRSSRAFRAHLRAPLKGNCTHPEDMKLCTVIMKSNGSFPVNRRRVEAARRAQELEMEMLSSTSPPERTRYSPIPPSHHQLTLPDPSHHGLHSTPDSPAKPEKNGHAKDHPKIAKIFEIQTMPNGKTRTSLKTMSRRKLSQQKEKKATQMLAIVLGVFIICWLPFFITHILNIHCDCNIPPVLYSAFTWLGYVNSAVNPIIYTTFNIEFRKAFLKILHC

In the test the target is D(2) dopamine receptor (Homo sapiens) (UniProt P14416). Briefly: Dopamine D2 receptor (DRD2) small molecule antagonists, cell-based qHTS assay (AID 1963595). The settings on record: HEK293-DRD2 cAMP HTRF antagonist mode; series mostly up to 92.4 µM; activity change, negative = inhibition: at the top concentration. From the text:
National Center for Advancing Translational Sciences [NCATS]
Division of Preclinical Innovation [DPI]
U.S. Environmental Protection Agency [EPA]
National Institutes of Environmental Health Sciences [NIEHS]
National Toxicology Program [NTP]
U.S. Food and Drug Administration [FDA]
DRD2 is the D2 subtype of the dopamine receptor, which is coupled to Gi subtype of G protein-coupled receptor. This G protein-coupled receptor inhibits adenylyl cyclase activity. The DRD2-HEK293 cell line stably expressing D2 dopamine receptor can be used for screening agonists and antagonists of interactions between D2 and its ligands. The Hek293-DRD2 cAMP assay is based on HTRF technology. It measures changes of cAMP accumulation in response to Gi coupled GPCR activation or inhibition.
Tox21 Assay Protocol Summary:
DRD2-Hek293 cells were dispensed at 600 cells/3uL/well in 1536-well white plates using a Multidrop Dispenser. After the assay plates were incubated at a 37 C/5% CO2 incubator for 24 h, 1 uL of Ro20-1724 at final concentration of 0.1 mM was transferred to the assay plate by a Flying Reagent Dispenser. Following Ro20-1724 addition, 23 nL of compound dissolved in DMSO, positive controls or DMSO only was added to the assay plates via Wako pintool station. The assay plates were incubated at room temperature for 10 min. Next, 1 uL of mixture of NKH477 (final concentration at 200 nM) and quinpirole (final concentration at 12 nM) was added into the plates. After the assay plates were incubated at room temperature for an additional 30 min, 2.5 ul/well of cAMP-d2 and 2.5 ul/well of anti-cAMP-cryptate were added respectively into the assay plates using a Flying Reagent Dispenser. The plates were incubated at room temperature for 1 h. The fluorescence intensity in the plates was measured at 340 nm excitation and 665 & 620 nm emission by an Envision plate reader.
On the technique in general: In qHTS, concentration-response curves come from the screen itself.
As for `OCCc1ccccc1`, the Potency result was “inactive”.
In the case of `CC(=O)c1ccccn1`, the Potency entry was “inactive”.
For `O=C(c1ccccc1)C(O)c1ccccc1` (stereo not given), the Potency result is “inactive”.
Same read-out and setting: the value for `CCCCCCCCCCN` was “inactive”.
The same measure, in the same setting: the value for `COc1cc(OC)c(C(=O)CCCN2CCCC2)c(OC)c1` was “inactive”; that for `CCCCCCCCCCCC(=O)OC` was “inactive”.
For `Nc1ccc(O)c(C(=O)O)c1`, the “activity change, negative = inhibition” value is 2.15% [at 42.5 µM] (inactive).
`Oc1ccc2ccccc2c1N=Nc1ccccc1`: the Potency result is “inactive”.
Still for that read-out and setting: as for `CCC(Cc1c(I)cc(I)c(N)c1I)C(=O)O` (stereo not given), the entry is “inactive and 10.6 µM (active)”.
In the case of `Cc1ccc([N+](=O)[O-])cc1S(=O)(=O)O`, the Potency entry was “inactive”.
Same read-out and setting: the value for `CCOCC(=O)O` was “inactive”; that for `O=c1c(O)c(-c2ccc(O)cc2)oc2cc(O)cc(O)c12` was “inactive”.
The same measure, in the same setting: the value for `CC(C)(Oc1ccc(Cl)cc1)C(=O)O` was “inactive”.
The same measure, in the same setting: as for `[O-]/[N+](=N\O)c1ccccc1`, the entry is “inactive”; as for `NCCN1CCNCC1`, “inactive”; as for `Cc1ncc([N+](=O)[O-])n1CCO`, “inactive”.
On to `COc1ccc([N+](=O)[O-])cc1N`, for which the Potency entry is “inactive”.
The same measure, in the same setting: as for `O=C(O)c1cccc(C(=O)O)c1`, the entry is “inactive”; as for `CN(C)C`, “inactive”; as for `CCOC(=O)NNc1nncc2ccccc12`, “inactive”.
Same read-out and setting: the value for `CC(=O)CCC=C(C)C` was “inactive”; that for `Cc1ccc(O)c(-n2nc3ccccc3n2)c1` was “inactive”.
Regarding `OC1C(O)C(O)C(O)C(O)C1O` (stereo not given), the Potency result is “inactive”.
For `C=C(C)C(=O)OCCCCCCCCCCCC`, the Potency entry is “inactive”.
On to `CCCCCCCC/C=C\CCCCCCCC(=O)O`, for which the Potency entry was “inactive”.
As to `O=C(Cl)c1c(Cl)c(Cl)c(C(=O)Cl)c(Cl)c1Cl`, the Potency result is “inactive”.
The same measure, in the same setting: the value for `CCOC(=O)C(C#N)=C(c1ccccc1)c1ccccc1` was “inactive”.
The same measure, in the same setting: as for `Cc1cc(C)nc(NS(=O)(=O)c2ccc(N)cc2)n1`, the entry is “inactive”; as for `O=C(O)c1ccc2c(c1)C(=O)OC2=O`, “inactive”.
Consider `Cc1ccc(S(=O)(=O)Oc2ccc(N=Nc3ccc(-c4ccc(N=Nc5c(O)ccc6cc(S(=O)(=O)O)cc(S(=O)(=O)O)c56)c(C)c4)cc3C)cc2)cc1`, for which the “activity change, negative = inhibition” value was 1.72% [at 42.5 µM] (inactive).
On to `COC(=O)CCCC(=O)OC`, for which the Potency result is “inactive”.
The same measure, in the same setting: the value for `CCn1c2ccccc2c2cc(N)ccc21` was “inactive”; that for `CC(C)CC(=O)CC(C)CC(C)C` (stereo not given) was “inactive”.
With `CC(=O)Nc1cccc(O)c1`, the Potency result is “inactive”.
As to `COC(=O)c1ccc(O)cc1`, the Potency entry is “inactive”.
Same read-out and setting: as for `CC1(C)OC[C@@H]2O[C@@]3(C(=O)O)OC(C)(C)O[C@H]3[C@@H]2O1`, the entry is “inactive”; as for `Cn1c([N+](=O)[O-])cnc1COC(N)=O`, “inactive”.
Still for that read-out and setting: as for `CC[C@H](C)C(=O)O[C@H]1C[C@@H](C)C=C2C=C[C@H](C)[C@H](CC[C@@H]3C[C@@H](O)CC(=O)O3)[C@H]21`, the entry is “inactive”.
Same read-out and setting: the value for `CC(C)CC(C)CC(O)CC(C)C` (stereo not given) was “inactive”; that for `O=C=NCCCCCCN=C=O` was “inactive”.
